Experimental data as given in PubChem BioAssay (EPA / NIEHS).
Records with an inconclusive call do not appear. The source made the active and inactive calls. How the source made its calls: active means hit-call score of the fitted dose curve at least 0.9, where 1 is the maximum; inconclusive means response in the unintended direction; inactive means score below 0.9.

Assay: STM_H9_OrnCyssISnorm_ratio: Stemina devTOX quickPredict H9 human embryonic stem cell (hESC)-based Assay for Ornithine (ORN):Cystine (CYSS) Ratio (AID 2283714)
Method: STM_H9_secretome utilizes undifferentiated H9 cells to measure relative changes in two metabolites, ornithine (ORN) and cystine (CYSS) in the secretome, targeting a critical drop in the ORN/CYSS ratio as a biomarker for developmental toxicity.STM_H9_OrnCyssISnorm_ratio is one of 10 components calculated in the STM_H9_secretome assay. It is the ratio value of OrnISnorm_perc to CyssISnorm_perc.Data from the assay component STM_H9_OrnCyssISnorm_ratio was analyzed at the assay endpoint STM_H9_OrnCyssISnorm_ratio in the positive analysis fitting direction relative to DMSO as the negative control and baseline of activity. Using a type of binding reporter, gain or loss-of-signal activity can be used to understand relative metabolite change.
H9 hESCs maintained in a pluripotent state were exposed to test compound for 72h with chemical replenishment with media replacement every 24h. Cell-conditioned media from the final 24-h treatment period was collected for analysis of the targeted biomarker, and cell viability of the corresponding cell layer was assessed. The chemical library was tested in blinded fashion. Each test plate included 1uM Methotrexate (MTX; Selleck Chemicals, Houston, Texas) as a positive reference, 5 nM MTX as a negative reference, 0.1% DMSO as the neutral (vehicle) control, and sample-level media blanks.H9 cell-conditioned media from the final 24-h treatment period was collected for analysis of the targeted biomarker and cell viability was measured from the corresponding cell layer. Cell viability was measured using the CellTiter-Fluor assay (Promega, Madison, Wisconsin) based on proteolytic cleavage of a substrate to fluorescent signal proportional to the number of living cells. The cell viability Relative Fluorescence Unit (RFU) was background corrected and normalized to mean RFU of the neutral control (0.1% DMSO). The collected H9-cell-conditioned media samples were processed for targeted biomarker analysis as described (Palmer et al., 2013). Briefly, spent media samples were deproteinized (40% acetonitrile) and processed for UPLC-HRMS. Data acquisition was performed using 4 separate UPLC-HRMS systems, consisting of an Agilent 1290 Infinity LC system (Agilent Technologies) interfaced with an Agilent high-resolution mass spectrometer (models G6520A, G6520B, G6530A, and G6224A). A Waters Acquity UPLC BEH Amide column (2.1mm x 50mm, 1.7lm particle size; Waters, Milford, Massachusetts) maintained at 40C was applied for separation of metabolites using a 6.5min solvent gradient with 0.1% formic acid in water and 0.1% formic acid in acetonitrile (1.0ml/min flow rate). Data were acquired using MassHunter Acquisition software (version B 04.00, Agilent Technologies). The extracted ion chromatogram (EIC) areas for ORN, CYSS, and their respective spike-in C13-standards were determined using the Agilent MassHunter Quantitative Analysis software, version B.05.00 or newer (Agilent Technologies), and data were normalized as described in Palmer et al. (2017).

Structure (SMILES)	AC50	outcome
C#CCOS(=O)OC1CCCCC1Oc1ccc(C(C)(C)C)cc1 (configuration not stated)	2.89 µM (active)	–
COc1ccc(C(c2ccc(OC)cc2)C(Cl)(Cl)Cl)cc1	–	inactive
C=CC1(C)OC(=O)N(c2cc(Cl)cc(Cl)c2)C1=O (configuration not stated)	–	inactive
CN(C)C(=S)SSC(=S)N(C)C	16.2 µM (active)	–
CO/C=C(/C(=O)OC)c1ccccc1Oc1cc(Oc2ccccc2C#N)ncn1	–	inactive
CCCCNC(=O)n1c(NC(=O)OC)nc2ccccc21	6.59 µM (active)	–
CCOC(=O)CC(SP(=S)(OC)OC)C(=O)OCC (configuration not stated)	80.9 µM (active)	–
CCCCC(CC)COC(=O)c1ccccc1C(=O)OCC(CC)CCCC (configuration not stated)	30.9 µM (active)	–
N#Cc1nn(-c2c(Cl)cc(C(F)(F)F)cc2Cl)c(N)c1S(=O)C(F)(F)F (configuration not stated)	81.7 µM (active)	–
CCCC1COC(Cn2cncn2)(c2ccc(Cl)cc2Cl)O1 (configuration not stated)	57.5 µM (active)	–
CCNc1nc(Cl)nc(NCC)n1	–	inactive
CCc1nn(C)c(C(=O)NCc2ccc(C(C)(C)C)cc2)c1Cl	1.55 µM (active)	–
COC(=O)N(OC)c1ccccc1COc1ccn(-c2ccc(Cl)cc2)n1	0.806 µM (active)	–
CON(C)C(=O)Nc1ccc(Cl)c(Cl)c1	71.7 µM (active)	–
COc1nc(NC(C)C)nc(NC(C)C)n1	14.6 µM (active)	–
CC1COC(Cn2cncn2)(c2ccc(Oc3ccc(Cl)cc3)cc2Cl)O1 (configuration not stated)	3.88 µM (active)	–
OC(c1ccc(Cl)cc1)(c1cncnc1)c1ccccc1Cl (configuration not stated)	77.7 µM (active)	–
CC(C)(C)c1ccc(CSc2cnn(C(C)(C)C)c(=O)c2Cl)cc1	0.091 µM (active)	–
CCNc1nc(Cl)nc(NC(C)C)n1	50 µM (active)	–
COC(=O)c1ccccc1C(=O)OC	–	inactive
CCON=C(CC)C1=C(O)CC(c2c(C)cc(C)cc2C)CC1=O (configuration not stated)	–	inactive
CCCCOC(=O)c1ccccc1C(=O)OCCCC	56 µM (active)	–
